# Substitutions are numbered along the chain they refer to.
# Columns and labels:
# Test in all cases: PBM; 200 nM protein, PBS
# Settings in all cases: dsDNA, one strand shown
# SIX6 [1] = target: T1, SIX6 (Homo sapiens, UniProt O95475 114-200, T165P)
# T1 sequence: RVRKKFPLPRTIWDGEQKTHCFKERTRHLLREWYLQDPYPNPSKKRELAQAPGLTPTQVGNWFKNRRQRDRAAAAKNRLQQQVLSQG
# VENTX = target: T2, VENTX (Homo sapiens, UniProt O95231 78-163, Y115F)
# T2 sequence: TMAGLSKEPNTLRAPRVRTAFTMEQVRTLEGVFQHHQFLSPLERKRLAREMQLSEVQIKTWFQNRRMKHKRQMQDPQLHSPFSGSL
# HOXB6 [2] = target: HOXB6 (Homo sapiens, UniProt P17509 132-218, K202E)
# HOXB6 (Homo sapiens, UniProt P17509 132-218, K202E), sequence (P17509 132-218 K202E): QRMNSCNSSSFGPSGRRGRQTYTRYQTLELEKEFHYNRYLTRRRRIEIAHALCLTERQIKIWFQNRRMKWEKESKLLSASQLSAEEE
# HOXA4 = HOXA4 (Homo sapiens, UniProt Q00056 201-287, R217L)
# HOXA4, sequence (Q00056 201-287 R217L): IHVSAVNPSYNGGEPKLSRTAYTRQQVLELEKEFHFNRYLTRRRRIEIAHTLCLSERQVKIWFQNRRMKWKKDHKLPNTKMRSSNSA
# HOXB6 [3] = target: HOXB6 (Homo sapiens, UniProt P17509 132-218)
# HOXB6 (Homo sapiens, UniProt P17509 132-218), sequence (P17509 132-218): as the sequence (P17509 132-218 K202E) above, with E71K counted along it
# PAX4 [4] = target: T3, PAX4 (Homo sapiens, UniProt O43316 9-242)
# T3 sequence: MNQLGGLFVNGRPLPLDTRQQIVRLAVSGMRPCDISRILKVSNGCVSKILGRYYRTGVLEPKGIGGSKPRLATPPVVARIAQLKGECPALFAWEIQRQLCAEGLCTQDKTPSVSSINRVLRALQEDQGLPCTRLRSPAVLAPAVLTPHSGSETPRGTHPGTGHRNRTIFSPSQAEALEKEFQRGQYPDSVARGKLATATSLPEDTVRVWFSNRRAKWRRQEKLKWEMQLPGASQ
# PAX4 [5] = target: T4, PAX4 (Homo sapiens, UniProt O43316 9-242, F177V)
# T4 sequence: T3 sequence with F169V
# SIX6 [6] = target: T5, SIX6 (Homo sapiens, UniProt O95475 114-200, T139Q)
# T5 sequence: T1 sequence with T26Q, P52T
# HOXA2 [7] = target: HOXA2 (Homo sapiens, UniProt O43364 129-215, R185T)
# HOXA2 (Homo sapiens, UniProt O43364 129-215, R185T), sequence (O43364 129-215 R185T): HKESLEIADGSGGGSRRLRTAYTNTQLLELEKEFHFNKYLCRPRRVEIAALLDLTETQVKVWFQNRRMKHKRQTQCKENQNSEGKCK
# MSX2 = MSX2 (Homo sapiens, UniProt P35548 130-214, R199I)
# MSX2, sequence (P35548 130-214 R199I): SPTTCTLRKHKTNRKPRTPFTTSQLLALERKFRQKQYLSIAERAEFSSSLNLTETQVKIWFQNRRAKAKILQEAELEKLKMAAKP
# HOXA2 [8] = target: HOXA2 (Homo sapiens, UniProt O43364 129-215, R185K)
# HOXA2 (Homo sapiens, UniProt O43364 129-215, R185K), sequence (O43364 129-215 R185K): as the sequence (O43364 129-215 R185T) above, with T57K counted along it
# ALX1 [9] = target: ALX1 (Homo sapiens, UniProt Q15699 118-204, L144V)
# ALX1 (Homo sapiens, UniProt Q15699 118-204, L144V), sequence (Q15699 118-204 L144V): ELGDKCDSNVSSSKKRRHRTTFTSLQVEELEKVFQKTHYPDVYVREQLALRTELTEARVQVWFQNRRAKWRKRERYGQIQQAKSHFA
# ALX1 [10] = target: ALX1 (Homo sapiens, UniProt Q15699 118-204, L144R)
# ALX1 (Homo sapiens, UniProt Q15699 118-204, L144R), sequence (Q15699 118-204 L144R): as the sequence (Q15699 118-204 L144V) above, with V27R counted along it
# PAX4 [11] = target: T6, PAX4 (Homo sapiens, UniProt O43316 9-242, F177Y)
# T6 sequence: T3 sequence with F169Y
# ALX1 [12] = target: ALX1 (Homo sapiens, UniProt Q15699 118-204)
# ALX1 (Homo sapiens, UniProt Q15699 118-204), sequence (Q15699 118-204): as the sequence (Q15699 118-204 L144V) above, with V27L counted along it
# ALX3 [13] = target: ALX3 (Homo sapiens, UniProt O95076 139-225, N203Q)
# ALX3 (Homo sapiens, UniProt O95076 139-225, N203Q), sequence (O95076 139-225 N203Q): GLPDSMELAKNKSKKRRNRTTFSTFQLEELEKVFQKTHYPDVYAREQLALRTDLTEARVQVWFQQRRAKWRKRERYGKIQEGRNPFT
# ALX3 [14] = target: ALX3 (Homo sapiens, UniProt O95076 139-225)
# ALX3 (Homo sapiens, UniProt O95076 139-225), sequence (O95076 139-225): as the sequence (O95076 139-225 N203Q) above, with Q65N counted along it
# ALX3 [15] = target: ALX3 (Homo sapiens, UniProt O95076 139-225, N203S)
# ALX3 (Homo sapiens, UniProt O95076 139-225, N203S), sequence (O95076 139-225 N203S): as the sequence (O95076 139-225 N203Q) above, with Q65S counted along it
# SIX6 [16] = target: T7, SIX6 (Homo sapiens, UniProt O95475 114-200, L167M)
# T7 sequence: T1 sequence with P52T, L54M
# PAX4 [17] = target: T8, PAX4 (Homo sapiens, UniProt O43316 9-242, R227W)
# T8 sequence: T3 sequence with R219W
# VAX1 [18] = target: VAX1 (Homo sapiens, UniProt Q5SQQ9 86-172)
# VAX1 (Homo sapiens, UniProt Q5SQQ9 86-172), sequence (Q5SQQ9 86-172): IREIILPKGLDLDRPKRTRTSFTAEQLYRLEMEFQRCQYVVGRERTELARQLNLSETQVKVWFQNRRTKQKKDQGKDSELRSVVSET
# VAX1 [19] = target: VAX1 (Homo sapiens, UniProt Q5SQQ9 86-172, T142I)
# VAX1 (Homo sapiens, UniProt Q5SQQ9 86-172, T142I), sequence (Q5SQQ9 86-172 T142I): as the sequence (Q5SQQ9 86-172) above, with T57I counted along it
# VAX1 [20] = target: VAX1 (Homo sapiens, UniProt Q5SQQ9 86-172, K157R)
# VAX1 (Homo sapiens, UniProt Q5SQQ9 86-172, K157R), sequence (Q5SQQ9 86-172 K157R): as the sequence (Q5SQQ9 86-172) above, with K72R counted along it
sequence,measurement,setting,value
CCGGATAC,binding signal,SIX6 [1],"9.26 upbm affinity estimate (log intensity, higher = more binding, comparable within an allelic series)"
AATCGATT,binding signal,VENTX,"10.7 upbm affinity estimate (log intensity, higher = more binding, comparable within an allelic series)"
same,binding signal,HOXB6 [2],"9.7 upbm affinity estimate (log intensity, higher = more binding, comparable within an allelic series)"
same,binding signal,HOXA4,"12 upbm affinity estimate (log intensity, higher = more binding, comparable within an allelic series)"
same,binding signal,HOXB6 [3],"11 upbm affinity estimate (log intensity, higher = more binding, comparable within an allelic series)"
AGGGATCG,binding signal,SIX6 [1],"9.2 upbm affinity estimate (log intensity, higher = more binding, comparable within an allelic series)"
CGCGGATC,binding signal,SIX6 [1],"9.18 upbm affinity estimate (log intensity, higher = more binding, comparable within an allelic series)"
CCGGATCC,binding signal,SIX6 [1],"9.14 upbm affinity estimate (log intensity, higher = more binding, comparable within an allelic series)"
GAGGATCC,binding signal,SIX6 [1],"9.19 upbm affinity estimate (log intensity, higher = more binding, comparable within an allelic series)"
AATCGTAT,binding signal,PAX4 [4],"10.8 upbm affinity estimate (log intensity, higher = more binding, comparable within an allelic series)"
same,binding signal,PAX4 [5],"10.3 upbm affinity estimate (log intensity, higher = more binding, comparable within an allelic series)"
ATTTTTAC,binding signal,PAX4 [4],"10.5 upbm affinity estimate (log intensity, higher = more binding, comparable within an allelic series)"
GTCGATTA,binding signal,VENTX,"10.9 upbm affinity estimate (log intensity, higher = more binding, comparable within an allelic series)"
CCGGATCG,binding signal,SIX6 [1],"9.19 upbm affinity estimate (log intensity, higher = more binding, comparable within an allelic series)"
GGGATCAC,binding signal,SIX6 [1],"9.32 upbm affinity estimate (log intensity, higher = more binding, comparable within an allelic series)"
same,binding signal,SIX6 [6],"11.1 upbm affinity estimate (log intensity, higher = more binding, comparable within an allelic series)"
CGGATCAG,binding signal,SIX6 [1],"9.26 upbm affinity estimate (log intensity, higher = more binding, comparable within an allelic series)"
CTAATCAC,binding signal,VENTX,"11.7 upbm affinity estimate (log intensity, higher = more binding, comparable within an allelic series)"
same,binding signal,HOXA2 [7],"12.7 upbm affinity estimate (log intensity, higher = more binding, comparable within an allelic series)"
same,binding signal,MSX2,"11.1 upbm affinity estimate (log intensity, higher = more binding, comparable within an allelic series)"
same,binding signal,HOXA2 [8],"13.3 upbm affinity estimate (log intensity, higher = more binding, comparable within an allelic series)"
CGGGTATC,binding signal,SIX6 [1],"9.28 upbm affinity estimate (log intensity, higher = more binding, comparable within an allelic series)"
same,binding signal,SIX6 [6],"11.1 upbm affinity estimate (log intensity, higher = more binding, comparable within an allelic series)"
AATCGGTC,binding signal,VENTX,"10.1 upbm affinity estimate (log intensity, higher = more binding, comparable within an allelic series)"
CGTGTAAA,binding signal,PAX4 [4],"10.4 upbm affinity estimate (log intensity, higher = more binding, comparable within an allelic series)"
GATCCCCA,binding signal,SIX6 [1],"9.34 upbm affinity estimate (log intensity, higher = more binding, comparable within an allelic series)"
ACGGATAA,binding signal,PAX4 [4],"10.8 upbm affinity estimate (log intensity, higher = more binding, comparable within an allelic series)"
same,binding signal,ALX1 [9],"8.5 upbm affinity estimate (log intensity, higher = more binding, comparable within an allelic series)"
same,binding signal,ALX1 [10],"8.23 upbm affinity estimate (log intensity, higher = more binding, comparable within an allelic series)"
same,binding signal,PAX4 [5],"10.1 upbm affinity estimate (log intensity, higher = more binding, comparable within an allelic series)"
same,binding signal,PAX4 [11],"10.2 upbm affinity estimate (log intensity, higher = more binding, comparable within an allelic series)"
same,binding signal,ALX1 [12],"8.73 upbm affinity estimate (log intensity, higher = more binding, comparable within an allelic series)"
AAATGGGT,binding signal,VENTX,"10.2 upbm affinity estimate (log intensity, higher = more binding, comparable within an allelic series)"
same,binding signal,ALX3 [13],"8.27 upbm affinity estimate (log intensity, higher = more binding, comparable within an allelic series)"
same,binding signal,ALX3 [14],"9.3 upbm affinity estimate (log intensity, higher = more binding, comparable within an allelic series)"
same,binding signal,ALX3 [15],"8.31 upbm affinity estimate (log intensity, higher = more binding, comparable within an allelic series)"
GGGGATAC,binding signal,SIX6 [1],"9.17 upbm affinity estimate (log intensity, higher = more binding, comparable within an allelic series)"
TCTTATCA,binding signal,PAX4 [4],"10.6 upbm affinity estimate (log intensity, higher = more binding, comparable within an allelic series)"
same,binding signal,ALX3 [13],"8.33 upbm affinity estimate (log intensity, higher = more binding, comparable within an allelic series)"
same,binding signal,ALX3 [14],"9.29 upbm affinity estimate (log intensity, higher = more binding, comparable within an allelic series)"
same,binding signal,ALX3 [15],"8.36 upbm affinity estimate (log intensity, higher = more binding, comparable within an allelic series)"
ACGGATCG,binding signal,SIX6 [1],"9.19 upbm affinity estimate (log intensity, higher = more binding, comparable within an allelic series)"
ATCGATCG,binding signal,PAX4 [4],"10.5 upbm affinity estimate (log intensity, higher = more binding, comparable within an allelic series)"
same,binding signal,PAX4 [5],"10 upbm affinity estimate (log intensity, higher = more binding, comparable within an allelic series)"
same,binding signal,PAX4 [11],"10.1 upbm affinity estimate (log intensity, higher = more binding, comparable within an allelic series)"
AGATCCGC,binding signal,SIX6 [1],"9.23 upbm affinity estimate (log intensity, higher = more binding, comparable within an allelic series)"
CCGATACC,binding signal,SIX6 [1],"9.05 upbm affinity estimate (log intensity, higher = more binding, comparable within an allelic series)"
same,binding signal,SIX6 [16],"10 upbm affinity estimate (log intensity, higher = more binding, comparable within an allelic series)"
CGGATACC,binding signal,SIX6 [1],"9.26 upbm affinity estimate (log intensity, higher = more binding, comparable within an allelic series)"
ATCGATCA,binding signal,VENTX,"9.96 upbm affinity estimate (log intensity, higher = more binding, comparable within an allelic series)"
GGATACCC,binding signal,SIX6 [1],"9.29 upbm affinity estimate (log intensity, higher = more binding, comparable within an allelic series)"
TAGTCACA,binding signal,PAX4 [4],"10.1 upbm affinity estimate (log intensity, higher = more binding, comparable within an allelic series)"
GATTTTCA,binding signal,PAX4 [4],"10.7 upbm affinity estimate (log intensity, higher = more binding, comparable within an allelic series)"
AAATCGGT,binding signal,VENTX,"9.94 upbm affinity estimate (log intensity, higher = more binding, comparable within an allelic series)"
ACCGATCA,binding signal,VENTX,"9.96 upbm affinity estimate (log intensity, higher = more binding, comparable within an allelic series)"
CGATTAGA,binding signal,VENTX,"10.8 upbm affinity estimate (log intensity, higher = more binding, comparable within an allelic series)"
CCACGTTA,binding signal,PAX4 [4],"10.7 upbm affinity estimate (log intensity, higher = more binding, comparable within an allelic series)"
same,binding signal,PAX4 [5],"10.1 upbm affinity estimate (log intensity, higher = more binding, comparable within an allelic series)"
same,binding signal,PAX4 [11],"10.1 upbm affinity estimate (log intensity, higher = more binding, comparable within an allelic series)"
same,binding signal,PAX4 [17],"10.2 upbm affinity estimate (log intensity, higher = more binding, comparable within an allelic series)"
CCATATCG,binding signal,SIX6 [16],"10.1 upbm affinity estimate (log intensity, higher = more binding, comparable within an allelic series)"
GTATCGGA,binding signal,SIX6 [16],"10.1 upbm affinity estimate (log intensity, higher = more binding, comparable within an allelic series)"
AATTGCGA,binding signal,PAX4 [4],"10.7 upbm affinity estimate (log intensity, higher = more binding, comparable within an allelic series)"
same,binding signal,PAX4 [5],"9.91 upbm affinity estimate (log intensity, higher = more binding, comparable within an allelic series)"
same,binding signal,PAX4 [11],"10 upbm affinity estimate (log intensity, higher = more binding, comparable within an allelic series)"
same,binding signal,VAX1 [18],"9.89 upbm affinity estimate (log intensity, higher = more binding, comparable within an allelic series)"
same,binding signal,VAX1 [19],"9.67 upbm affinity estimate (log intensity, higher = more binding, comparable within an allelic series)"
same,binding signal,PAX4 [17],"10.1 upbm affinity estimate (log intensity, higher = more binding, comparable within an allelic series)"
same,binding signal,VAX1 [20],"9.62 upbm affinity estimate (log intensity, higher = more binding, comparable within an allelic series)"
ATATACCA,binding signal,SIX6 [16],"10.7 upbm affinity estimate (log intensity, higher = more binding, comparable within an allelic series)"
CGTATCGC,binding signal,SIX6 [16],"10 upbm affinity estimate (log intensity, higher = more binding, comparable within an allelic series)"
GAGATATA,binding signal,SIX6 [16],"10.8 upbm affinity estimate (log intensity, higher = more binding, comparable within an allelic series)"
AATATACC,binding signal,SIX6 [16],"10.9 upbm affinity estimate (log intensity, higher = more binding, comparable within an allelic series)"
ACTAACTA,binding signal,PAX4 [4],"10.8 upbm affinity estimate (log intensity, higher = more binding, comparable within an allelic series)"
same,binding signal,PAX4 [5],"10.1 upbm affinity estimate (log intensity, higher = more binding, comparable within an allelic series)"
same,binding signal,PAX4 [11],"10.1 upbm affinity estimate (log intensity, higher = more binding, comparable within an allelic series)"
same,binding signal,PAX4 [17],"10.2 upbm affinity estimate (log intensity, higher = more binding, comparable within an allelic series)"
